Most compounds without a hit are left out; they make up all but 3.3% or so of the library.
AmpC inh detg = qHTS Inhibitors of AmpC Beta-Lactamase (assay with detergent) | AmpC hydrolysis of nitrocefin, absorbance 480 nm, 0.01% Triton | Potency, µM (highest dose often 114 µM), most hits filed as inhibitors | 0.041% of 370,000 active; note: nearly all actives have a fitted effect of over 25% in size
Target sequence (P00811 whole entry, looked up): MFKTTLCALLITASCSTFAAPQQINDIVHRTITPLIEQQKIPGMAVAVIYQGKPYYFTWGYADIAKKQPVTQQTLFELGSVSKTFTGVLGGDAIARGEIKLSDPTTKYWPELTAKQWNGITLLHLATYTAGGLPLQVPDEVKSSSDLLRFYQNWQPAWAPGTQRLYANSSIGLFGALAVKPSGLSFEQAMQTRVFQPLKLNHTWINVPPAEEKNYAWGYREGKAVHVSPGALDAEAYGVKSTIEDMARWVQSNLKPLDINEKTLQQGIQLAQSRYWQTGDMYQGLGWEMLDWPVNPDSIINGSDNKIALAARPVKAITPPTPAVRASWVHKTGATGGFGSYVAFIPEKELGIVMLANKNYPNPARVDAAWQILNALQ
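AmpC (5.3 nM in the dispensed reagent) in 20 mM phosphate pH 7.0 with 0.01% (detergent screen) or 0.0001% Triton X-100 was preincubated with compounds for 15 min at room temperature. Nitrocefin was then added from an 800 uM solution, and hydrolysis was followed at 480 nm.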
Sm TGR block = qHTS Assay for the Inhibitors of Schistosoma Mansoni Peroxiredoxins; Potency, µM (doses to about 114 µM), actives largely listed as inhibitors; purified TGR, DTNB reduction, TNB absorbance 405 nm; 3% of 360,000 active; AID 485364, 2010; Schistosoma mansoni thioredoxin glutathione reductase (TGR), Q962Y6; note: nearly all actives have a fitted effect of over 60% in size
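Kinetic colorimetric format: TGR-catalysed, NADPH-driven DTNB reduction monitored via TNB absorbance. Enzyme dispensed at 20 nM; compound exposure 15 min at room temperature before reaction start.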
AmpC no deterg = qHTS Inhibitors of AmpC Beta-Lactamase (assay without detergent). 0.52% of 330,000 active. Potency, µM (titrated, usually from 57.1 µM), most hits filed as inhibitors. P00811. AmpC nitrocefin hydrolysis, absorbance 480 nm, 0.0001% Triton; note: nearly all actives have a fitted effect of over 20% in size
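AmpC (5.3 nM in the dispensed reagent) in 20 mM phosphate pH 7.0 with 0.01% (detergent screen) or 0.0001% Triton X-100 was preincubated with compounds for 15 min at room temperature. Nitrocefin was then added from an 800 uM solution, and hydrolysis was followed at 480 nm.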
Of the large screens only hits and unclear results are named; the others gave an inactive call. Calls come from the whole dose curve; as a rule, active = well fitted curve in the direction sought with a large enough effect; inconclusive = small, poorly fitted or top-dose-only effect, or another doubt; inactive = no such curve, though single readings can be large; an effect the other way counts as inactive or inconclusive.

O=C(c1cc2ccccc2oc1=O)N(Cc1ccco1)Cc1cccs1	AmpC inh detg inconclusive, Sm TGR block 28µM
FC(F)(F)c1cc(-c2ccco2)nc(NCc2cccs2)n1	Sm TGR block 20µM
Cc1ccccc1Nc1c2c(nc3nncn13)CCC2	Sm TGR block inconclusive (no result: AmpC no deterg)
COc1ccc(CNC(=O)CS(=O)Cc2nc(-c3ccc(C)cc3)oc2C)cc1 (stereo unspecified)	AmpC inh detg inconclusive, Sm TGR block 50µM
CCC(=O)NC(c1ccc(OC)c(OC)c1)c1cc(Cl)c2cccnc2c1O (stereo unspecified)	AmpC inh detg inconclusive
CCCC(=O)NC(c1ccc(C)cc1)c1ccc2cccnc2c1O (stereo unspecified)	none
Cc1ccc(/C=C/c2onc(C)c2S(=O)(=O)N2CCC(C(=O)NC(C)(C)C)CC2)cc1	AmpC inh detg inconclusive
CCN(C(=O)CCS(=O)(=O)c1cccc2nonc12)c1ccc(C)c(C)c1	Sm TGR block 39.8µM
O=C(Nc1nnc(-c2ccccc2Cl)s1)c1ccccc1F	Sm TGR block 28µM
Cn1cccc1C(=O)NC(=O)CSc1nc2ccccc2s1	AmpC no deterg 15.8µM
O=C(CSc1nnc(CNC(=O)c2c(F)cccc2Cl)o1)NCc1ccc(F)cc1	none
Cc1ccc(C)c(/C(O)=C2\C(=O)C(=O)N(CCCN3CCOCC3)C2c2cccnc2)c1 (stereo unspecified)	Sm TGR block 28µM
O=C(CS(=O)(=O)c1c[nH]c2ccccc12)NC1CCCCC1	AmpC no deterg 0.5µM
COC(=O)CN1C(=O)CC(C)(C)S(=O)c2ccccc21 (stereo unspecified)	AmpC inh detg inconclusive, AmpC no deterg 1.26µM
Cc1ccc(/C=C2\C(=O)NC(=S)N(c3cccc(F)c3)C2=O)o1	Sm TGR block 0.708µM
Cc1ccc(C(=O)CC2SC(N)=NC2=O)cc1 (stereo unspecified)	none
Cc1ccc(-n2nc3c(=O)n(CC(=O)NCc4ccco4)nc(C)c3c2C)cc1	none (no result: AmpC no deterg)
COc1ccc(-c2nc(CS(=O)CC(=O)NCc3ccc(F)cc3)c(C)o2)cc1OC (stereo unspecified)	Sm TGR block inconclusive (no result: AmpC no deterg)
CN(C)c1ccc(C(=O)n2nnc3ccccc32)cc1	AmpC inh detg inconclusive
Cc1ccc(-c2nc(CS(=O)CC(=O)NCc3ccc(F)cc3)c(C)o2)cc1 (stereo unspecified)	none
CC(C)(C)NS(=O)(=O)c1ccc(CCC(=O)NCc2ccc3c(c2)OCO3)cc1	Sm TGR block 31.6µM
COCc1cc(C)nc(NCCO)c1C#N	none (no result: AmpC no deterg)
COc1ccc(Cl)cc1NC(=O)CN(C)C(=O)C1CC1	none (no result: AmpC inh detg, Sm TGR block)
O=S(=O)(c1ccc(Cl)cc1)c1nc(-c2ccccc2Br)oc1N1CCOCC1	none (no result: AmpC no deterg)
CC(C)(C)c1nc(NC(=O)Nc2ccccc2)sc1Br	none
O=C(O)c1cccc(Cn2c(Cl)c(/C=N/NC(=O)c3ccccc3O)sc2=O)c1	Sm TGR block 40µM
Cc1ccc(N(C(=O)c2sc(C)nc2C)C(C(=O)NCc2ccco2)c2ccccc2)cc1 (stereo unspecified)	none
O=C(/C=C/c1ccccc1O)c1ccco1	AmpC inh detg inconclusive, Sm TGR block inconclusive
Cc1cc(C(=O)CSc2nncn2C)c(C)n1-c1ccccc1	none
CCc1ccc(C2=CC(c3cccc(Br)c3)n3nnnc3N2)cc1 (stereo unspecified)	Sm TGR block 25.1µM (no result: AmpC no deterg)
Cc1ccc(N2C(=O)CC(Sc3nccc(C)n3)C2=O)cc1 (stereo unspecified)	Sm TGR block inconclusive
COc1ccccc1CN(C)CC(=O)Nc1cccc2ccccc12	none
CCCc1n[nH]c(=O)c2c1nnn2Cc1ccccc1F	none
CN(C)C(CNC(=O)c1ccc(Cl)c(S(=O)(=O)N2CCCCCC2)c1)c1ccccc1 (stereo unspecified)	none
CC(=O)c1ccc(NC(=O)Cc2ccsc2)cc1	none
Cc1ccc(C(=O)N2CCN(c3ccccc3)CC2)cc1NC(=O)c1ccco1	none
COc1cccc(C2C(C(=O)c3cc4ccccc4o3)=C(O)C(=O)N2c2cc(C)on2)c1OC (stereo unspecified)	none
COc1c(C(=O)NNC(=O)c2ccccc2Cl)csc1Br	none
COc1cccc(C(=O)OCC(=O)NCCCc2ccccc2)c1	AmpC inh detg inconclusive, Sm TGR block 79µM
COC(=O)c1sc(N2C(=O)C(=O)/C(=C(/O)c3ccc(C)cc3)C2c2ccco2)nc1C (stereo unspecified)	Sm TGR block 7.08µM
CCOC(=O)c1sc(NCc2ccco2)c(-c2nc3ccccc3s2)c1N	AmpC inh detg inconclusive, AmpC no deterg 11µM
CN(c1ccc(C(=O)NCCSCc2c(F)cccc2Cl)cc1)S(C)(=O)=O	none
CCOC(=O)c1ccc(NC(=O)CC2SC(=NC)N(C)C2=O)cc1 (stereo unspecified)	none
Cn1nnc(NC(=S)NC(=O)c2cc3ccccc3o2)n1	Sm TGR block 25.1µM
C#CCOCCOCCOCCNc1nc(N2CCN(C(=O)CCCCCCCCCCNC(=O)Cn3cc(CCCCCN)nn3)CC2)nc(N2CCN(C(=O)CCCCCCCCCCNC(=O)[C@H](CO)n3cc(CCCCCN)nn3)CC2)n1	Sm TGR block 40µM
S=C(NCc1ccco1)Nc1ccccn1	Sm TGR block 14.1µM
CCN1CCN(S(=O)(=O)c2ccc(Cl)c(C(=O)NCc3nc4ccccc4[nH]3)c2)CC1	none (no result: AmpC inh detg, Sm TGR block)
COc1cccc(C2C(C#N)=C(N)Oc3cc(C)n(Cc4ccco4)c(=O)c32)c1 (stereo unspecified)	AmpC inh detg inconclusive, Sm TGR block inconclusive
COc1ccc(N/C=C(\C=C\C#N)S(=O)(=O)c2ccccc2)cc1	Sm TGR block 6.31µM
CC(C)OC(=O)c1c(N)n(Cc2ccco2)c2nc3ccccc3nc12	none
Cc1nnc(NC(=O)c2cc(S(=O)(=O)N(C)C)ccc2N2CCCC2)s1	none
COc1cccc(C(=O)NCC(=O)OCC(=O)Nc2cc(OC)c([N+](=O)[O-])cc2C)c1	none
Cc1ccc(N2C(=O)NC(=O)/C(=C\C=C\c3ccco3)C2=O)cc1	Sm TGR block 11µM
Cc1onc(-c2c(F)cccc2Cl)c1C(=O)N[C@@H]1C(=O)N2C(C(=O)O)C(C)(C)S[C@H]12 (stereo partly specified)	AmpC inh detg 2.5µM (no result: AmpC no deterg)
Cc1ccc(S(=O)(=O)N2CCN(C(=O)CCC(=O)NCc3ccc(F)cc3)CC2)cc1	none
CCOc1cc(C2C(C(=O)OC)=C(C)NC3=C2C(=O)c2ccccc23)c(Br)cc1OC (stereo unspecified)	none (no result: AmpC no deterg)
CCOC(=O)c1sc(NC(=O)CSc2n[nH]c(CC(C)C)n2)nc1C	none
Cc1cc(-c2ccc(C(C)C)c(S(=O)(=O)Nc3cc(C)on3)c2)on1	none
CCOC(=O)c1cc2c(=O)n3ccccc3nc2n(Cc2ccco2)c1=NC(=O)c1cccc(Br)c1	Sm TGR block 2.2µM (no result: AmpC no deterg)
O=C(NCC(c1cccs1)N1CCOCC1)c1ccc(OCc2ccccc2)cc1 (stereo unspecified)	none
CCN(CC)c1cc(Cl)c2nonc2c1N	none
COc1ccc(-c2c(NC(=O)c3ccco3)oc3ccccc3c2=O)cc1OC	AmpC inh detg inconclusive
Cc1ccc(NC(=O)C2=CC(c3cccs3)=NS(=O)(=O)N2C)cc1	none
COc1cc(-c2nc(Cn3nnc(C(=O)Nc4ccc(C)cc4C)c3C)c(C)o2)cc(OC)c1OC	none (no result: AmpC no deterg)
COc1ccc2c(C(=O)c3ccc(Cl)cc3)n(CCCC(N)=O)[n+]([O-])c2c1	none
